Read-out in test [1]: Human Leukocyte Antigen - DR isotype (HLADR), HLA-DRA (gene 3122)
Nature of the test: BSK_BE3C_HLADR: BioMAP Diversity Plus: BE3C Assay for Human Leukocyte Antigen - DR isotype (HLADR) Biomarker Activity (AID 2283032). The note with it: primary human bronchial epithelial cells; actives raise or lower the signal. The gist of the method: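 BioMAP BE3C format: human bronchial epithelium, 24 h compound treatment, ELISA detection of HLA-DR, with bidirectional analysis relative to DMSO.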

Read-out in test [2]: Vascular cell adhesion molecule 1 (VCAM1), VCAM1 (gene 7412)
Put plainly: BSK_4H_VCAM1: BioMAP Diversity Plus: 4H Assay for Vascular cell adhesion molecule 1 (VCAM1) Biomarker Activity (AID 2283033).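 For outcome: cell-surface VCAM-1 protein measured by ELISA.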 As to conditions: primary human endothelial cells (HUVEC); actives raise or lower the signal. The gist of the method:
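In this human endothelial (HUVEC) system, biomarker ELISA was run 24 h after compound addition, and total protein in parallel wells was assessed by SRB at 560 nm; DMSO served as negative control.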

Read-out in test [3]: Interferon-gamma inducible Protein 10 (IP10), CXCL10 (gene 3627)
Put plainly: BSK_BE3C_IP10: BioMAP Diversity Plus: BE3C Assay for Interferon-gamma inducible Protein 10 (IP10) Biomarker Activity (AID 2283034). As to conditions: primary human bronchial epithelial cells; actives raise or lower the signal. The gist of the method: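 BE3C cells (human bronchial epithelial, primary); 24 h exposure; ELISA for IP-10; DMSO-referenced bidirectional fit.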

Read-out in test [4]: Monokine induced gamma interferon (MIG), CXCL9 (gene 4283)
Nature of the test: BSK_BE3C_MIG: BioMAP Diversity Plus: BE3C Assay for Monokine induced gamma interferon (MIG) Biomarker Activity (AID 2283035).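 For outcome: MIG protein measured by ELISA in BE3C cultures after 24 h of dosing.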 As to conditions: primary human bronchial epithelial cells; actives raise or lower the signal. The gist of the method: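 ELISA quantified MIG after 24 h exposure of primary bronchial epithelial cultures, analysed in both directions relative to DMSO. Cytotoxicity tracked in parallel cultures by sulforhodamine B staining.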

Read-out in test [5]: Transforming growth factor beta 1 (TGFb1), TGFB1 (gene 7040)
Put plainly: BSK_BE3C_TGFb1: BioMAP Diversity Plus: BE3C Assay for Transforming growth factor beta 1 (TGFb1) Biomarker Activity (AID 2283036;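 for outcome: TGF-b1 protein level measured by ELISA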). As to conditions: primary human bronchial epithelial cells; actives raise or lower the signal. The gist of the method: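 TGF-b1 measured via ELISA, 24 h after chemical dosing of human bronchial epithelial cells (BE3C). Overt cytotoxicity assessed in parallel by SRB (0.1%, TCA-fixed, 560 nm); analysis bidirectional relative to DMSO.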

Read-out in test [6]: Plasminogen activator inhibitor-1 (PAI1), SERPINE1 (gene 5054)
Put plainly: BSK_BE3C_PAI1: BioMAP Diversity Plus: BE3C Assay for Plasminogen activator inhibitor-1 (PAI1) Biomarker Activity (AID 2283037). The note with it: primary human bronchial epithelial cells; actives raise or lower the signal. The gist of the method:
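In this multiplexed primary-cell system, bronchial epithelial cells receive test chemical and are sampled at 24 h. PAI-1 is read by ELISA, with DMSO serving as negative control for bidirectional fitting.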

Read-out in test [7]: urokinase plasminogen activator (uPA), PLAU (gene 5328)
Nature of the test: BSK_BE3C_uPA: BioMAP Diversity Plus: BE3C Assay for urokinase plasminogen activator (uPA) Biomarker Activity (AID 2283038).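 For outcome: uPA protein level quantified by ELISA in cell cultures; uPA read one day after compound addition.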 As to conditions: primary human bronchial epithelial cells; actives raise or lower the signal. The gist of the method:
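Measured by ELISA: uPA from human primary bronchial epithelial cells 24 h after chemical treatment. Values derive from bidirectional curve fitting with DMSO serving as negative control. Total protein by SRB staining in parallel wells flagged overt cytotoxicity.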

Read-out in test [8]: Urokinase-type plasminogen activator receptor (uPAR), PLAUR (gene 5329)
Nature of the test: BSK_BE3C_uPAR: BioMAP Diversity Plus: BE3C Assay for Urokinase-type plasminogen activator receptor (uPAR) Biomarker Activity (AID 2283039).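 For outcome: uPAR protein level measured by ELISA on the cells; cells exposed to compound for one day before measurement.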 As to conditions: primary human bronchial epithelial cells; actives raise or lower the signal. The gist of the method:
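Chemically treated human bronchial epithelial cells (lung primary) are assayed for uPAR by ELISA after 24 h, with data fitted in both directions using DMSO as negative control.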

Read-out in test [9]: Interleukin-6 (IL6), IL6 (gene 3569)
Put plainly: BSK_CASM3C_IL6: BioMAP Diversity Plus: CASM3C Assay for Interleukin-6 (IL6) Biomarker Activity for (AID 2283040). As to conditions: primary human coronary artery smooth muscle cells; actives raise or lower the signal.

Read-out in test [10]: Tissue plasminogen activator (tPA), PLAT (gene 5327)
Nature of the test: BSK_BE3C_tPA: BioMAP Diversity Plus: BE3C Assay for Tissue plasminogen activator (tPA) Biomarker Activity (AID 2283041).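 For outcome: tPA level quantified by ELISA one day after compound addition.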 As to conditions: primary human bronchial epithelial cells; actives raise or lower the signal. The gist of the method:
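Using human lung primary bronchial epithelial cells, tPA was measured by ELISA 24 h after dosing; data fitted relative to DMSO.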

Read-out in test [11]: Interleukin-8 (IL8), CXCL8 (gene 3576)
Put plainly: BSK_CASM3C_IL8: BioMAP Diversity Plus: CASM3C Assay for Interleukin-8 (IL8) Biomarker Activity (AID 2283042).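 Note: IL-8 protein level quantified by ELISA.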 The note with it: primary human coronary artery smooth muscle cells; actives raise or lower the signal.

Read-out in test [12]: Human Leukocyte Antigen - DR isotype (HLADR), HLA-DRA (gene 3122)
Put plainly: BSK_CASM3C_HLADR: BioMAP Diversity Plus: CASM3C Assay for Human Leukocyte Antigen - DR isotype (HLADR) Biomarker Activity (AID 2283043).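 Note: cell-surface HLA-DR protein level quantified by ELISA.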 As to conditions: primary human coronary artery smooth muscle cells; actives raise or lower the signal.

Read-out in test [13]: Macrophage colony-stimulating factor (MCSF), CSF1 (gene 1435)
Put plainly: BSK_CASM3C_MCSF: BioMAP Diversity Plus: CASM3C Assay for Macrophage colony-stimulating factor (MCSF) Biomarker Activity (AID 2283044).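 Note: M-CSF protein amount quantified by ELISA after 24 h exposure.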 The note with it: primary human coronary artery smooth muscle cells; actives raise or lower the signal.

Read-out in test [14]: Low-density lipoprotein receptor (LDLR), LDLR (gene 3949)
Put plainly: BSK_CASM3C_LDLR: BioMAP Diversity Plus: CASM3C Assay for Low-density lipoprotein receptor (LDLR) Biomarker Activity (AID 2283045).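 Note: LDLR protein level on the cell surface quantified by ELISA.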 The note with it: primary human coronary artery smooth muscle cells; actives raise or lower the signal.

Read-out in test [15]: Monocyte Chemoattractant Protein-1 (MCP1), CCL2 (gene 6347)
Nature of the test: BSK_CASM3C_MCP1: BioMAP Diversity Plus: CASM3C Assay for Monocyte Chemoattractant Protein-1 (MCP1) Biomarker Activity (AID 2283046).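 Note: MCP-1 level quantified by ELISA 24 h after dosing.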 The note with it: primary human coronary artery smooth muscle cells; actives raise or lower the signal.

The nature of test [16]: BSK_CASM3C_Proliferation: Cell Proliferation Assessment in the BioMAP Diversity Plus: CASM3C Assay (AID 2283047).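 Note: sulforhodamine B total protein stain as relative cell number at 560 nm; sub-confluent cells exposed 48 h before staining; fitted both ways against DMSO so gain or loss of cell number.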 The note with it: primary human coronary artery smooth muscle cells.
Read-out in test [17]: Monokine induced gamma interferon (MIG), CXCL9 (gene 4283)
Nature of the test: BSK_CASM3C_MIG: BioMAP Diversity Plus: CASM3C Assay for Monokine induced gamma interferon (MIG) Biomarker Activity (AID 2283048).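 Note: MIG protein level measured by ELISA.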 As to conditions: primary human coronary artery smooth muscle cells; actives raise or lower the signal.

Read-out in test [18]: serum amyloid A (SAA), SAA1 (gene 6288)
Nature of the test: BSK_CASM3C_SAA: BioMAP Diversity Plus: CASM3C Assay for serum amyloid A (SAA) Biomarker Activity (AID 2283049).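 Note: SAA protein level quantified by ELISA.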 The note with it: primary human coronary artery smooth muscle cells; actives raise or lower the signal.

Test [19] in a line: BSK_CASM3C_SRB: Viability Assessment in the BioMAP Diversity Plus: CASM3C Assay (AID 2283050).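 Note: total protein by SRB staining as cytotoxicity measure in parallel cultures.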 The note with it: primary human coronary artery smooth muscle cells.
Read-out in test [20]: Thrombomodulin, THBD (gene 7056)
Put plainly: BSK_CASM3C_Thrombomodulin: BioMAP Diversity Plus: CASM3C Assay for Thrombomodulin Biomarker Activity (AID 2283051).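 Note: thrombomodulin protein level measured by ELISA 24 h after dosing.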 As to conditions: primary human coronary artery smooth muscle cells; actives raise or lower the signal.

Activity calls are given as the source filed them. Rule for the calls: active = hit-call score of the fitted dose curve at least 0.9, where 1 is the maximum; inactive = score below 0.9.

Usually AC50 stands for the concentration giving half of the maximal activity seen. Turning to `Cc1oc(-c2ccccc2)nc1CCOc1ccc(C[C@H](Nc2ccccc2C(=O)c2ccccc2)C(=O)O)cc1`, the AC50 is 3.01 µM (active) in test [1]; 33.5 µM (active) in test [2]; 2.55 µM (active) in test [3]; 4.79 µM (active) in test [4]; 5.06 µM (active) in [5]; 5.29 µM (active) in [6]. Also, the AC50 in test [7] is 1.8 µM (active); in test [8] it was 3.63 µM (active); in [9], 29.9 µM (active); in test [12], 34.6 µM (active); in test [13], 30.8 µM (active); in [14], 4.87 µM (active). In addition, the AC50 was 32.4 µM (active) in test [15], 31.8 µM (active) in [16] and 32.3 µM (active) in [19]. Also, the result in test [10], in test [11], in test [17], in test [18] and in [20] was inactive.

In the case of `Oc1cc2ccccc2c2ccccc12`, the AC50 in [1] is 13.8 µM (active); in test [2], 8.16 µM (active); in test [3], 13 µM (active); in test [4], 28.8 µM (active); in [5] it was 13.9 µM (active); in [6], 24.9 µM (active). Also, the AC50 in [7] is 13.9 µM (active); in [8] it was 27.6 µM (active); in test [9], 8.56 µM (active); in test [10], 14.7 µM (active); in test [11], 10.6 µM (active); in test [12] it was 7.47 µM (active). Further, the AC50 in [13] was 8.24 µM (active); in [14] it was 10.1 µM (active); in [15], 11.4 µM (active); in test [16], 10.5 µM (active); in test [17], 11.9 µM (active); in [18], 11.3 µM (active). Besides, the AC50 in test [19] was 11.2 µM (active). Also, the result in test [20] was inactive.

Turning to `CCCCCCCCCCCCc1ccccc1S(=O)(=O)O`, the AC50 was 8.12 µM (active) in test [1]; 6.21 µM (active) in [3]; 30.1 µM (active) in test [4]; 8.96 µM (active) in test [5]; 8.94 µM (active) in test [6]; 13.9 µM (active) in [7]. Further, the values for the AC50 in test [8] and in [10] were 14.2 µM (active) and 6.79 µM (active), respectively. Also, the result in test [2], in test [9], in test [11], in test [12], in test [13] and in test [14] was inactive. Also, the outcome in test [15], in test [16], in [17], in test [18], in [19] and in test [20] was inactive.

Turning to `CCCCCCC(=O)O`, the outcome in test [1], in test [2], in test [3], in test [4], in test [5] and in [6] was inactive. The result in [7], in test [8], in test [9], in test [10], in test [11] and in test [12] was inactive. Further, the result in test [13], in [14], in test [15], in [16], in [17] and in [18] was inactive. For the same molecule, the outcome in test [19] and in test [20] was inactive.

`CCCCCCCCOC(=O)CCCCCCCCC(=O)OCCCCCCCC`: the outcome in test [1], in [2], in test [3], in [4], in test [5] and in [6] was inactive. Moreover, the outcome in test [7], in [8], in test [9], in test [10], in [11] and in [12] was inactive. For the same molecule, the result in [13], in [14], in test [15], in test [16], in test [17] and in test [18] was inactive. Also, the result in test [19] and in test [20] was inactive.

These data come from PubChem BioAssay (EPA / NIEHS).
